# Source: PubChem BioAssay (NCATS)
# Records with an inconclusive call do not appear. Values without a mark were called inactive. Active and inactive are the calls of the source. Calls come from the whole dose curve; as a rule, active = well fitted cell-killing curve with a large enough effect; inconclusive = small, poorly fitted or top-dose-only effect; inactive = no such curve, though single readings can be large or run the other way.
# Test: qHTS of pediatric cancer cell lines to identify multiple opportunities for drug repurposing: Primary screen for LAN-5 cells (AID 1347100)
# Details: LAN-5 neuroblastoma viability, CellTiter-Glo luminescence, 48 h; series mostly up to 46 µM; activity change, negative = cytotoxic: at the top concentration
# Text: Drug repurposing or repositioning has been offered as a strategy for drug development in oncology programs. This approach has special potential for childhood cancers and other rare or orphan diseases, where the expected return on new drug development has been a disincentive to pharmaceuticals.
# In this project we exploit the poly-pharmacology of drugs to discover new indications via phenotypic screening of a panel of 19 well-characterized cell lines derived from solid tumors seen in children and adolescents. The goal is to identify approved drugs with previously unrecognized anticancer properties that has the potential to reveal new mechanisms and biological processes involved in carcinogenesis or drug resistance. We employed a titration-based paradigm (quantitative high-throughput screening or qHTS), where all compounds were tested at multiple concentrations for their effect on cell viability. Concentration-response curves (CRCs) were derived directly from the primary screen, and both potency and efficacy values were used to identify compounds with robust bioactivity profiles. We screened the NIH Chemical Genomics Center (NCGC) Pharmaceutical Collection (NPC) and Mechanism Interrogation Plate (MIPE) small molecule collections of approved and investigational compounds against these cell lines; and measured metabolically active cells after 48 hours of compound treatment as a proxy for cell viability.
# Assay Submitter: Nathalia J. Martinez, National Center for Advancing Translational Sciences, National Institutes of Health, Rockville, MD, USA; email: natalia.martinez@nih.gov
# [1] Shen, M et al. Quantitative high-throughput phenotypic screening of pediatric cancer cell lines identifies multiple opportunities for drug repurposing. Oncotarget 2017 Dec 19;9(4):4758-4772. PMID 29435139.
# The cells were obtained from University of North Carolina (UNC), Pediatric Preclinical Testing Program (PPT), and Coriell Institute (CI).
# qHTS cell viability assay:
# Cells were assayed in growth media at a density of 500-1,000 cells/well. Five microliters of cells were dispensed into 1,536-well, white, solid-bottom, TC-treated plates (Greiner Bio One) using a multidrop dispenser and incubated at 37 degrees C, 5% CO2, under a humidified atmosphere for 5 hours. Twenty-three nanoliters of compounds and controls (neutral control DMSO or positive control bortezomib at final concentration of 2.3 µM) were subsequently transferred by Kalypsys pintool. For primary screens, the MIPE collection was tested at 11-point dilutions (final concentrations range from 0.78 nM to 46 µM) and the NPC collection at 8-point dilutions (final concentrations range from 0.59 nM to 46 µM). Compounds tested in follow-up screens were assayed at 11-point dilutions. Cells were incubated for 48 hours, followed by addition of 3 µL of CellTiter-Glo (Promega). After a 15 min incubation at room temperature, samples were analyzed for luminescence intensity using a ViewLux High-throughput CCD imager equipped with clear filters.
# Potency is the fitted concentration of half-maximal effect.
SMILES,"activity change, negative = cytotoxic",Potency
Nc1c2c(nc3ccccc13)CCCC2O (stereo not given),30.9%,
COc1cc(Cc2cnc(N)nc2N)cc(OC)c1OC,6%,
Cc1nc2sccn2c(=O)c1CCN1CCC(=C(c2ccc(F)cc2)c2ccc(F)cc2)CC1,-25.1%,
CN(C)C(=O)Oc1cccc([N+](C)(C)C)c1,21%,
FC(F)(F)c1ccccc1-n1ccnc1,2.65%,
CC(=O)OC(C)C[N+](C)(C)C (stereo not given),-1.73%,
Nc1nc(N)c2nc(-c3ccccc3)c(N)nc2n1,,13.3 µM (active)
CCCCNC(=O)NS(=O)(=O)c1ccc(C)cc1,-4.14%,
CN(C)[C@@H]1C(=O)C(C(N)=O)=C(O)[C@@]2(O)C(=O)C3=C(O)c4c(O)ccc(Cl)c4[C@@H](O)[C@H]3C[C@@H]12,-12.5%,
CCN(CC)CCOCCOC(=O)C1(c2ccccc2)CCCC1,-13.1%,
Cc1nc2c([nH]1)c(=O)n(C)c(=O)n2Cc1ccco1,-2.95%,
CCCN(CCC)C(=O)C(CCC(=O)O)NC(=O)c1ccccc1 (stereo not given),0.973%,
CCO/C([O-])=N/c1c[n+](N2CCOCC2)no1,16.8%,
Cc1ccc(/C(=C\CN2CCCC2)c2ccccn2)cc1,-7.46%,
CN1CCN(C2=Nc3ccccc3Oc3ccc(Cl)cc32)CC1,-4.01%,
O=C(O)CCCCCCCC(=O)O,4.82%,
CC[N+](C)(C)c1cccc(O)c1,14.2%,
O=C(O)CP(=O)(O)O,17.2%,
CN(C)C/C=C(/c1ccc(Br)cc1)c1cccnc1,-2.18%,
CC(C)NCC(O)c1cc(O)cc(O)c1 (stereo not given),8.61%,

SMILES,"activity change, negative = cytotoxic",Potency
NC(N)=N/N=C/c1c(Cl)cccc1Cl,-20.5%,
NC(Cc1ccc(Cl)cc1)C(=O)O (stereo not given),0.0057% [at 0.597 µM],
CC(=O)OCC1=C(C(=O)O)N2C(=O)[C@@H](NC(=O)Cc3cccs3)[C@H]2SC1,30.4%,
c1cnc(N2CCN(Cc3ccc4c(c3)OCO4)CC2)nc1,12.1%,
NC(=Nc1ccccc1)Nc1ccccc1,,inactive
Cc1cc(C)c(/C=C2\C(=O)Nc3ccccc32)[nH]1,-25%,
CC(=O)Nc1nnc(S(N)(=O)=O)s1,9.08%,
CN(C)CCOC(=O)COc1ccc(Cl)cc1,14.3%,
COc1ccc([C@@H]2Sc3ccccc3N(CCN(C)C)C(=O)[C@@H]2OC(C)=O)cc1,9.86%,
COc1ccc(CCN(C)CCCC(C#N)(c2cc(OC)c(OC)c(OC)c2)C(C)C)cc1OC (stereo not given),-17.9%,
COCCCC/C(=N\OCCN)c1ccc(C(F)(F)F)cc1,-21.1%,
CC(C)[N+](C)(CCOC(=O)C1c2ccccc2Oc2ccccc21)C(C)C,1.38%,
CN1C(=O)CC[C@H]1c1cccnc1,9.53%,
Cc1cccc(C)c1NC(=O)C(C)N (stereo not given),7.92%,
COc1ccc(CN(CCN(C)C)c2ccccn2)cc1,-14.5%,
Cc1ccc(=O)n(-c2ccccc2)c1,18.9%,
CCCC(C(=O)OCCN(CC)CC)(c1ccccc1)c1ccccc1,-29.2%,
CO[C@@]1(NC(=O)CSCC#N)C(=O)N2C(C(=O)O)=C(CSc3nnnn3C)CS[C@@H]21,15.4%,
COC(=O)[C@@H](N)Cc1ccc(O)c(O)c1,-12.7%,
CCn1nc(C(=O)O)c(=O)c2cc3c(cc21)OCO3,10.1%,
